Results from publication PMC4552634, “A New Set of Chemical Starting Points with Plasmodium falciparum Transmission-Blocking Potential for Antimalarial Drug Discovery” (PLoS ONE, 2015).
Where two headings read alike, the source gives them in different places. The campaign covered roughly 13,000 compounds. About 3,200 (25%) showed an effect of 50% or more. Some of the results follow.

Test system: P. falciparum stage V gametocytes
Parameters: BacTiter-Glo ATP luminescence viability of purified stage V gametocytes in 384-well plates, per cent inhibition versus DMSO
Details: 48 h, 5 µM, inhibitor

Row | Structure (SMILES) | % Inhibition [%] | % Inhibition (% Inhibition) [%]
1 | COc1cc(NC(=O)c2cccs2)c(OC)cc1NC(=O)Nc1cccc(Cl)c1 [TCMDC-123531] | -32.35 | –
2 | COc1cccc(OCC2CCCN(CCCCNC(=O)c3ccc(NC(=O)c4ccc(Cl)cc4)cc3)C2)c1 (stereo not drawn) [TCMDC-138269] | 92.38 | –
3 | Cc1cc(-c2cccc(CNCc3ccccc3)c2)ccc1S(=O)(=O)NCCN1CCCC1 [TCMDC-132382] | 4 | –
4 | COc1ccc(C2N=C(N)N=C(N)N2c2ccc(Cl)cc2)cc1OC (stereo not drawn) [TCMDC-123670] | -7.954 | –
5 | Cn1nccc1C(=O)NCCNCc1cccc(-c2ccc(-c3nc4ccccc4[nH]3)s2)c1.O=C(O)C(F)(F)F [TCMDC-133003] | -10.06 | –
6 | OC(CNC1CCCCC1)Cn1c2ccccc2c2ccccc21 (stereo not drawn) [TCMDC-124168] | 90.81 | –
7 | COc1ccc(-c2ccc(NC(=O)c3ccc(Cl)cc3)cc2)cc1CN(C)CCN(C)C [TCMDC-132511] | 46.96 | –
8 | COCCNCc1ccc(-c2cccc(CNC3CCN(Cc4ccccc4)CC3)c2)cc1 [TCMDC-140482] | 107.8 | –
9 | Nc1nc(N)c2cc(NC(=O)c3ccc(Cl)c(Cl)c3)ccc2n1 [TCMDC-141982] | 63.61 | –
10 | Cc1cccc2nc(-c3cccc(-c4ccc(CNCc5ccc(S(C)(=O)=O)cc5)cc4)c3)[nH]c12.O=C(O)C(F)(F)F [TCMDC-132898] | -16.63 | –
11 | Cc1ccc(NC(=O)NC2CCN(c3ccnc4cc(Cl)ccc34)CC2)cc1 [TCMDC-133571] | -34.41 | –
12 | COc1cc(/C=C/C(=O)NC2CCC(CN3CCC(c4c[nH]c5ccccc45)CC3)CC2)ccc1O (stereo not drawn) [TCMDC-139756] | – | -29.87
13 | O=C(N[C@H]1CCN(CCc2ccc(O[C@H]3CCNC3)c(Br)c2)C1)c1ccc(Cl)c(Cl)c1 [TCMDC-141069] | 53.75 | –
14 | CCCCCCCc1c(C)[nH]c2cccc(OC)c2c1=O [TCMDC-138014] | 32.1 | –
15 | Cc1cc(N2CCCC2)nc(Nc2ccc(NC(=O)c3ccccc3F)cc2)n1 [TCMDC-124710] | -34.77 | –
16 | Cc1csc(-c2ncc(OC[C@@H](N)Cc3ccccc3)cc2-c2ccc3n[nH]c(C)c3c2)c1 [TCMDC-136087] | -8.857 | –
17 | CC(C)Sc1nc2c(c(=O)n1CCc1ccccc1)C1(CCCC1)Cc1ccccc1-2 [TCMDC-123891] | -12.92 | –
18 | COc1ccc(C=CC(=O)NC2CCC(CN3CCC(c4c[nH]c5ccccc45)CC3)CC2)cc1 (stereo not drawn) [TCMDC-139949] | – | 103.1
19 | CN1CCC(NCc2cccc(-c3cccc(-c4nc5ccc(C(F)(F)F)cc5[nH]4)c3)c2)CC1 [TCMDC-132735] | 38.83 | –
20 | COc1ccc(CNCc2cccc(-c3cccc(-c4nc5ccccc5[nH]4)c3)c2)cc1 [TCMDC-132716] | -25.62 | –
21 | Cc1cccc2[nH]c(-c3cccc(-c4ccc(NC(=O)c5cnccc5C(F)(F)F)cc4)c3)nc12 [TCMDC-137119] | 66.25 | –
22 | CCc1ccc(-c2cnc(N)c3cc(-c4ccnc(N)n4)ccc23)cc1 [TCMDC-134546] | 12.63 | –
23 | Clc1ccc(C2CCN(CCCOc3ccc4c(c3)CCNCC4)CC2)cc1 [TCMDC-141782] | 72 | –

Row | Structure (SMILES) | % Inhibition [%] | % Inhibition (% Inhibition) [%]
24 | O=C(Nc1cccc(OCc2ccccc2)c1)c1ccc(CN2CCC(Cc3ccccc3)CC2)cc1 [TCMDC-136885] | -23.99 | –
25 | COc1cc(/C=C/C(=O)NC2CCC(CN3CCC(c4c[nH]c5ccccc45)CC3)CC2)ccc1O (stereo not drawn) [TCMDC-139766] | – | -65.69
26 | CCOC(=O)c1c(C)n(-c2ccccc2)c2ccc(OC(=O)COc3ccc(Cl)cc3Cl)cc12 [TCMDC-124380] | -46.8 | –
27 | Cc1ccccc1C1CCN(c2ccc(NC(=O)c3ccc(Cl)nc3)cc2)CC1 [TCMDC-134586] | 25.08 | –
28 | O=C1CSc2ccc(CNC3CCN(CCc4c(F)cnc5ccc(F)cc45)CC3)nc2N1 [TCMDC-135095] | -0.4072 | –
29 | COc1cccc(/C=C/C(=O)NC2CCC(CN3CCC(c4c[nH]c5ccccc45)CC3)CC2)c1 (stereo not drawn) [TCMDC-139718] | – | 98.17
30 | O=C(/C=C/c1ccc(Cl)c(Cl)c1)NCCCCCN1CCCN(C(=O)Nc2ccc(F)c(F)c2)CC1 [TCMDC-135750] | -25.07 | –
31 | O=C(NC(c1ccccc1)c1ccc2cccnc2c1O)c1ccccc1 (stereo not drawn) [TCMDC-123701] | 103.7 | –
32 | CCCCc1ccc(-c2c(N)nc(N)nc2CC)cc1 [TCMDC-138064] | -26.34 | –
33 | N#Cc1ccc(-c2ccc(C(=O)NCCCCN3CCC(c4nc5ccccc5[nH]4)CC3)cc2)cc1 [TCMDC-133362] | 24.39 | –
34 | O=C(c1cccc(-c2cccc(-c3nc4ccccc4[nH]3)c2)c1)N1CCCCC1CN1CCC(O)C1 (stereo not drawn) [TCMDC-132311] | -3.438 | –
35 | CS(=O)(=O)Nc1ccc(OCCCCCCOc2ccc(NS(C)(=O)=O)cc2)cc1 [TCMDC-137531] | 17.32 | –
36 | NC1=NC(c2ccccc2)N(c2ccccc2)C(N)=N1 (stereo not drawn) [TCMDC-123669] | -71.64 | –
37 | CC1CN(c2cnn(Cc3cccc(NC(=O)Nc4ccc(-c5ccccc5)cc4)c3)c(=O)c2Cl)CC(C)N1 (stereo not drawn) [TCMDC-141935] | -13.22 | –
38 | O=C(Nc1ccccc1)N(Cc1ccc(-c2ccc(CNCc3ccc4c(c3)OCO4)cc2)cc1)C1CCN(Cc2ccccc2)CC1 [TCMDC-140604] | 20.36 | –
39 | Cc1nc(N)nc(N)c1CCCOc1ccccc1Br [TCMDC-138069] | -36.44 | –
40 | CCCCCCCN(Cc1ccc(OC(C)(C)C(=O)OCC)cc1)C(=O)Nc1ccc(Cl)cc1OCC [TCMDC-131919] | 74.71 | –
41 | Oc1cccc(Nc2ccnc3cc(-c4nccs4)ccc23)c1 [TCMDC-138297] | -47.13 | –
42 | Cc1nc(NCCc2cnc[nH]2)cc(NCc2ccccc2)n1 [TCMDC-135164] | -1.635 | –
43 | O=C(Cc1ccc(Nc2nccc(Nc3cccc4[nH]ncc34)n2)cc1)Nc1ccc(C(F)(F)F)cc1 [TCMDC-136243] | 0.831 | –
44 | Cc1cc(N[C@@H](Cc2ccccc2)C(=O)NCCc2ccccc2)nc(NCC2CCCCC2)n1 [TCMDC-134934] | -20.83 | –
45 | COc1ccc(CCN(C)CCCOc2ccc(NC(=O)COc3cccc4sc5ccccc5c(=O)c34)cc2)cc1OC [TCMDC-132117] | 17.11 | –
46 | Clc1ccc2c(NCCc3ccccc3)ccnc2c1 [TCMDC-138551] | -1.928 | –

Row | Structure (SMILES) | % Inhibition [%] | % Inhibition (% Inhibition) [%]
47 | O=[N+]([O-])c1ccc(C=NNc2nc(Nc3ccccc3)nc(Nc3ccccc3)n2)o1 [TCMDC-125802] | 108.2 | –
48 | CCOc1cc(Cc2cnc(N)nc2N)cc(OCC)c1OCC [TCMDC-137696] | -8.766 | –
49 | COc1cc(N)cc2sc(N)nc12 [TCMDC-124235] | -47.26 | –
50 | CCOc1ccccc1CON1C(N)=NC(N)=NC1(C)C [TCMDC-131583] | 17.24 | –
51 | CN(C)S(=O)(=O)n1ccc2c3c(N)nc(N)nc3ccc21 [TCMDC-137973] | -6.92 | –
52 | Cc1cccc2[nH]c(-c3cccc(-c4ccc(NC(=O)CN5CCN(C)CC5)cc4)c3)nc12 [TCMDC-136983] | 81.12 | –
53 | O=C(C=Cc1ccc(Cl)c(Cl)c1)NCCCCCN1CCC(CCCNC(=O)C2CC2c2ccccc2)CC1 (stereo not drawn) [TCMDC-139572] | -16.95 | –
54 | O=C(/C=C/c1cccc2ccccc12)NC1CCC(CN2CCC(c3c[nH]c4ccccc34)CC2)CC1 (stereo not drawn) [TCMDC-139706] | – | -11.81
55 | COc1cccc(/C=C/C(=O)NC2CCC(CN3CCC(c4c[nH]c5ccccc45)CC3)CC2)c1 (stereo not drawn) [TCMDC-139703] | – | 100.1
56 | Cc1nc2c(-n3cc(Cn4ccnc4)c4ccccc43)ncnc2n1-c1ccc(Cl)cc1Cl [TCMDC-136514] | 37.26 | –
57 | CN1CCc2ccc(NC(=O)Nc3cccc([N+](=O)[O-])c3)cc2C1 [TCMDC-139120] | -5.165 | –
58 | NC(=O)CNC(=O)CCCN=C(N)N [TCMDC-131667] | 20.86 | –
59 | O=C(/C=C/c1cccc2ccccc12)NC1CCC(CN2CCC(c3c[nH]c4ccccc34)CC2)CC1 (stereo not drawn) [TCMDC-139721] | – | -23.68
60 | CC(C)C[C@H](NC(=O)c1cc2ccccc2s1)C(=O)N[C@H]1CCN(Cc2ccc(OC3CCN(C)C3)c(Cl)c2)C1 (stereo partly drawn) [TCMDC-140293] | 19.83 | –
61 | FC(F)(F)c1ccc(N2CCCN(Cc3cccc(-c4ccccc4CNCc4ccc5c(c4)OCO5)c3)CC2)nc1 [TCMDC-140216] | -3.324 | –
62 | Fc1cccc2sc(Nc3nc(-c4ccccn4)cs3)nc12 [TCMDC-125542] | 81.67 | –
63 | O=C(Nc1ccccc1)N(Cc1cccc(-c2ccc(CNCc3ccc4c(c3)OCO4)cc2)c1)C1CCN(Cc2ccccc2)CC1 [TCMDC-140591] | 67.97 | –
64 | CCOc1ccccc1C=CC(=O)Nc1ccc2nc(N3CCN(C)CC3)cc(C)c2c1 [TCMDC-123801] | -1.147 | –
65 | O=C(Nc1cccc(C(F)(F)F)c1)c1cc([N+](=O)[O-])cc2cn[nH]c12 [TCMDC-125395] | 7.696 | –
66 | Cc1ccccc1C1CCN(C2CCC(NC(=O)/C=C/c3cccc(Cl)c3)CC2)CC1 (stereo not drawn) [TCMDC-133508] | -91.25 | –
67 | COc1ccc(C=CC(=O)NC2CCC(CN3CCC(c4c[nH]c5ccccc45)CC3)CC2)cc1 (stereo not drawn) [TCMDC-139933] | – | 46.2
68 | O=S1(=O)NCc2ccc(Nc3nccc(Nc4ccc5c(cnn5Cc5ccccc5)c4)n3)cc21 [TCMDC-138840] | -68.79 | –
69 | CC(Cc1ccc(C(=O)OCCOC(=O)c2ccc(CC(C)NCC(O)c3cccc(C(F)(F)F)c3)cc2)cc1)NCC(O)c1cccc(C(F)(F)F)c1 (stereo not drawn) [TCMDC-131544] | 75.47 | –
